hcDAF12 agonist = H. contortus DAF-12 nuclear receptor activators, primary screen, cell-based, luminescence, HEK293, lit1-tk-luc reporter; activation, % at 6.8 µM; AID 652067, 2013; hit rate 1.4% among 370,000; HEK293 hcDAF-12 lit1-tk-luc reporter; 0% DMSO, 100% Δ7-dafachronic acid;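 active = activation above the mean of all tested compounds plus 3 SD, cut at about 5.5% in these data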;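 note: 100% = response to 3 µM Δ7-dafachronic acid high control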
DAX1 inh-1 = DAX1 (NR0B1) inhibitors, primary screen, cell-based, HEK293, Gal4-DAX1, luciferase luminescence; HEK293 Gal4-DAX1 luciferase reporter; AID 504766, 2011; inhibition, % at 6.75 µM; hit rate 0.99% among 340,000; Nuclear receptor subfamily 0 group B member 1 (Homo sapiens), P51843;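 active = inhibition above the mean over all tested compounds plus 3 SD, cut at about 4.2% in these data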;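 note: 0% = DAX1-transfected cells with DMSO and 100% = empty-vector control cells with DMSO; inhibition shows as a rise in luminescence from relieved DAX1 repression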
Target sequence (P51843 207-470 limits assumed): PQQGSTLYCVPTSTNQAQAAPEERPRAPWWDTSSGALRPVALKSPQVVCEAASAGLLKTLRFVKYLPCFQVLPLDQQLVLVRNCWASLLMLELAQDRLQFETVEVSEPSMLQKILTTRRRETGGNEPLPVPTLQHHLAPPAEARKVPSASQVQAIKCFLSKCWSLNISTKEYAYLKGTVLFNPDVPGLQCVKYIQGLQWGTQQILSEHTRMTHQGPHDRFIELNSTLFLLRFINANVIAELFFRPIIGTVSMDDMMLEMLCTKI
hgDAF-12 ag = H. glycines DAF-12 receptor agonists, primary screen, cell-based, luminescence, HEK293, GAL4 fusion, UAS-luciferase. HEK293 GAL4-hgDAF12 UAS-luciferase reporter, agonist luminescence; normalized to butyrate control. activation, % at 6.8 µM. hit rate 1.8% among 370,000. AID 687014, 2013;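 active = activation above a cutoff set at the mean of all screened compounds plus 3 SD, cut at about 10% in these data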;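 note: 0% = DMSO wells and 100% = sodium butyrate wells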
DAX1 inh-2 = DAX1 (NR0B1) inhibitors on StAR promoter, primary screen, cell-based, luminescence, SF-1 (NR5A1), full-length DAX-1 | HEK293T StAR-luciferase reporter, SF-1/DAX-1 repression relief | inhibition, % at 6.8 µM | hit rate 1.1% among 370,000;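 active = inhibition above the mean over all tested compounds plus 3 SD, cut at about 3.6% in these data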;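 note: 0% = DAX-1 cells with DMSO and 100% = cells lacking DAX-1 with DMSO; higher inhibition means more luminescence from relief of DAX-1 repression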
ssDAF12 agonist = S. stercoralis DAF-12 nuclear receptor activators, primary screen, cell-based, luminescence, HEK293, GRIP1 co-expression, lit1-tk-luc; Nuclear hormone receptor DAF-12 (Strongyloides stercoralis); HEK293 ssDAF-12/GRIP1 lit1-tk-luc reporter; % of 3 µM dafachronic acid response; activation, % at 6.8 µM; hit rate 1% among 370,000; AID 652126, 2013;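 active = activation above the mean over all tested compounds plus 3 SD, cut at about 0.9% in these data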;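 note: 0% = DMSO-only wells and 100% = 3 µM delta7-dafachronic acid wells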
Active calls of the source: *; / = no result shown. Rows were chosen to be rich in hits. Some 4.1% of all compounds tested hit in one or more screens of this group.

SMILES | hcDAF12 agonist | DAX1 inh-1 | hgDAF-12 ag | DAX1 inh-2 | ssDAF12 agonist
C[C@H]1[C@@H](NC(=O)/C=C/c2ccccc2)CC[C@@]23CCCN2C(=O)CCC[C@@H]13 | 0.1 | / | 8.5 | / | -1.5
S=C1NC2(CCCCCC2)NN1c1ccccc1 | -0.4 | / | -0.6 | 1.0 | -0.3
COc1cccc(-n2c(O)c(C=NCc3ccccn3)c3ccccc3c2=O)c1 | -2.4 | -3.3 | -1.7 | 0.0 | -1.3
O=C(O)C/C(=C\c1ccc(Cl)cc1)c1nc2ccccc2o1 | 1.8 | / | 2.6 | 0.3 | -0.7
OC(C[n+]1ccccc1)c1ccccc1 (stereo not given) | -0.6 | 2.5 | -1.8 | -0.3 | -1.2
NC(=O)c1c(NC(=O)Cn2nc(C(=O)O)c3ccccc3c2=O)sc2c1CCCC2 | 0.0 | 2.7 | 12.9* | -0.5 | -1.5
CCc1c2c3n4c1CCC[C@@H]4C[C@@H]3O[Si](C(C)C)(C(C)C)OC(C)C2=O (stereo not given in full) | -2.6 | / | 1.4 | / | -0.6
COc1ccc(C2CCC3(CCC(=O)N3CCOC(=O)NCc3ccc(Cl)cc3)CC2)cc1 (stereo not given) | -3.7 | / | -4.2 | -3.0 | -2.1
Cc1nnsc1-c1c(C(=O)N2CCOCC2)c(C)nn1-c1ccc(Cl)cc1 | -0.3 | 4.8* | -0.5 | 0.3 | -1.5
Oc1c(/C=N/c2ncn[nH]2)ccc2ccccc12 | 1.9 | 0.1 | -0.5 | -0.3 | 1.2*
O=C(Nc1ccc(Cl)c(Cl)c1)Nc1ccccn1 | -0.2 | 3.6 | 6.9 | 0.4 | 0.5
Cc1ccc(-c2nc3ncccc3n2O)cc1 | 0.2 | 2.2 | 1.7 | 0.0 | -0.7
CCCCNC(=O)C[C@H]1C[C@@]2(C(=O)OC)C(=C[C@H](COCc3ccccc3)O[C@@H]2C)N(Cc2cccc3ccccc23)C1=O | -1.3 | / | 0.0 | -1.2 | -1.5
O=C(CCc1ccccc1)Nc1cc2c(cc1C(=O)O)OCCCO2 | -2.0 | 0.3 | 0.4 | -0.8 | -0.5
Cc1cc(=O)[nH]c(SCC(=O)Nc2ccc(Cl)cc2)n1 | -0.1 | / | -2.6 | -0.1 | -0.8
O=C(O/N=C1/CCCc2occc21)c1ccc(Cl)cc1Cl | -1.6 | 6.8* | 3.9 | 0.4 | -1.1
CCCN1C(=O)c2[nH]nc(-c3ccccc3)c2C1c1ccc(F)cc1 (stereo not given) | -1.7 | / | -1.4 | -0.1 | -0.8
CN1CCC(N[C@@H](Cc2ccccc2)C(=O)NCC(c2ccccc2)c2ccccc2)(C(=O)NC2CCCCC2)CC1 | -1.8 | / | -4.2 | / | -0.4
COC(=O)[C@H](C(C)C)N(CCc1cn(Cc2ccc(C)cc2)nn1)S(=O)(=O)c1ccccc1Br | -4.0 | / | -1.0 | -1.8 | -1.5
COC(=O)C1CN(Cc2cn(Cc3ccc(C)cc3)nn2)CCS(=O)(=O)N1Cc1ccc(F)cc1 (stereo not given) | -3.4 | / | -3.5 | -0.8 | -1.5
CN(C)c1ccc(/C=C2\SC(N3CCCCC3)=NC2=O)cc1 | -0.1 | 4.6* | -1.8 | -1.0 | -1.6
Cc1scc(C(=O)N/N=C/c2ccco2)c1C | 0.5 | 1.4 | 9.8 | 1.5 | -0.3
Cc1ccc(Cc2c(-c3ccccc3)nc3c(Cl)cc(C(F)(F)F)cn23)cc1 | 2.3 | / | 2.0 | 0.6 | 1.7*
CN(C)S(=O)(=O)c1cccc(C(=O)NCCc2ccccc2)c1 | 6.0* | 1.5 | 8.9 | 3.8* | 0.4
N[C@H](C(=O)N[C@@H](Cc1ccccc1)C(=O)N1CCC2CCN(S(=O)(=O)c3ccccc3)CC21)c1ccccc1 (stereo not given in full) | 1.5 | / | 17.4* | 3.0 | 0.3
SMILES | hcDAF12 agonist | DAX1 inh-1 | hgDAF-12 ag | DAX1 inh-2 | ssDAF12 agonist
O=C(CN1CCc2ccccc2C1)Nc1ccc(F)cc1 | -0.8 | 4.2* | 0.6 | 0.1 | -1.4
C(=C\c1ccccn1)/c1ccncc1 | 0.3 | 2.6 | 2.4 | -0.1 | -0.9
O=C(O)CC1COc2ccccc2N1C(=O)c1ccccc1Cl (stereo not given) | -1.5 | 0.2 | -2.3 | -0.3 | 1.5*
CCOC(=O)N(C)[C@H]1C[C@H]2c3[nH]c4cccc(-c5cccc(F)c5)c4c3CCN2C(=O)[C@H]1[C@H](C)O | -2.5 | / | -2.4 | -0.9 | -1.8
Fc1ccc(F)c(C2=NNC(=NCC3CCCO3)SC2)c1 (stereo not given) | 5.0 | 1.6 | 11.8* | 1.0 | 0.1
Cc1ccc(Cc2c(-c3cccc(Cl)c3)nc3ccc(Br)cn23)cc1 | 0.4 | / | 10.8* | 3.6 | -0.2
COC(=O)c1ccccc1NC(=O)c1cc2ccccc2o1 | 2.9 | 0.9 | 3.8 | 0.3 | -0.4
Cc1cc(N2CCCN(C)CC2)nc2cc(Cl)ccc12 | -0.5 | 0.8 | 1.0 | -0.2 | 1.1*
Cc1ccc(C(=O)n2ccc3ccc(-c4ccc5ccn(Cc6ccc(C#N)cc6)c5c4)cc32)cc1 | 1.4 | / | 0.3 | -1.0 | -0.6
CC1=C2N=C(N)N(Cc3ccccc3)C(Cc3ccccc3)C2n2c(=O)n(-c3ccccc3)c(=O)n2C1 (stereo not given) | 0.7 | / | 1.9 | -0.4 | -1.0
O=C(Nc1ccc2c(c1)C(=O)OC2)c1ccc(Cl)cc1Cl | 5.6* | -0.8 | 1.5 | 0.5 | -1.1
CC(C)c1ccc(N(C(=O)c2csnn2)C(C(=O)NC(C)(C)C)c2ccncc2)cc1 (stereo not given) | 6.3* | 2.2 | 16.7* | 0.8 | -0.3
CCOC(=O)CSc1nnc(Cn2c(=O)sc3ccccc32)n1C | 1.1 | 5.8* | 6.5 | -0.1 | -1.6
COC(=O)C1=C(C)NC(=S)NC1c1cccc(OC)c1 (stereo not given) | -0.6 | / | -1.7 | 0.3 | -0.3
CC(=O)Oc1ccc(-c2csc(Nc3ccc(Cl)cn3)n2)cc1 | -2.0 | -0.1 | 3.0 | 0.3 | -1.4
Oc1ccc(-c2csc(Nc3ncccn3)n2)c(O)c1 | 0.1 | 2.5 | 24.7* | 1.9 | -0.2
CCCCNC(=O)C(NC(=O)c1ccc(C(F)(F)F)cc1)C(=O)c1ccccc1 (stereo not given) | -0.1 | / | 0.9 | -0.4 | 2.4*
Cc1cc(=O)oc(C)c1C(=O)Nc1cccnc1Cl | 3.0 | 1.1 | 0.9 | -0.1 | -1.0
CCOC(=O)c1[nH]c(C)c(C(=O)Nc2ccccc2F)c1C | 0.7 | -0.6 | 10.0 | -0.9 | -0.8
Cc1cccc(NC(=O)CN2C(=O)CCSc3ccccc32)c1C | -0.3 | / | -1.2 | -0.4 | -0.7
CC1(C)CC2CC(C)(CN2C(=O)COC(=O)c2n[nH]c(=O)c3ccccc23)C1 (stereo not given) | -1.3 | 4.4* | 0.8 | 0.5 | -0.7
O=C(N/N=C/c1ccccc1)c1ccco1 | 2.2 | 5.8* | 7.8 | 1.1 | -0.7
Cc1ccc(NCCC(=O)c2ccc(Cl)cc2)cc1C | 1.0 | 0.0 | 1.3 | -0.7 | -0.4

Screening data as filed in PubChem.
